Most compounds without a hit are left out; they make up all but 7.5% or so of the library.
ELG1 genotoxic = genotoxicity induction in ELG1-luciferase HEK293T cells; 330,000 tested, 1.3% active; Potency, µM (top dose mostly 46 µM), for the others: at the highest dose activity change, positive = activation, hits mostly activators; HEK293T ELG1-luciferase reporter, luminescence, 16 h; further: % of control where 0% means no effect; nearly all actives have a fitted effect of over 60% in size
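Screening used a luciferase reporter fused to human ELG1 in HEK293T cells. Luminescence was read on a CCD plate imager after 16 hr exposure and 30 min ONE-Glo incubation.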
SMN2 splice up = enhancers of SMN2 splice variant expression. Potency, µM (top dose mostly 46.1 µM), for the others: at the highest dose activity change, positive = activation, actives largely listed as activators. 210,000 tested, 2.8% active. AID 1458. HEK293 SMN2-luciferase splicing reporter, luminescence, 30-36 h; further: % of control where 0% means no effect; nearly all actives have a fitted effect of over 55% in size
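HEK293 cells carry an SMN2 minigene-luciferase reporter in which exon 7 inclusion puts luciferase in frame. Cells were seeded at 2000 cells/well, attached for 10-12 hours, then exposed to compounds for 30-36 hours at 37C before ONE-Glo luminescence.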
Rab9 promoter act = activates the Rab9 promoter | 320,000 tested, 2.8% active | Huh7 Rab9 promoter-luciferase reporter, luminescence, 24 h | Potency, µM (doses to about 9.22 µM), without a hit: at the highest dose activation, negative = inhibition, usual class: activators; further: % of control where 0% means no effect; nearly all actives have a fitted effect of over 60% in size
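Steps: seed 1500 Huh7 Rab9-luc cells per well, rest 2 h at 37 °C; add compound in DMSO; incubate 24 h; add luciferase reagent, 10 min ambient; read luminescence.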
NPC1 promoter act = activators of NPC1 promoter; Potency, µM (highest dose often 9.22 µM), inactives show at the highest dose activation, usual class: activators; 320,000 tested, 2.4% active; Huh7 NPC1 promoter luciferase reporter, 24 h; further: % of control where 0% means no effect; nearly all actives have a fitted effect of over 60% in size
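Compounds in DMSO were transferred onto Huh7 NPC1-luciferase reporter cells pre-incubated 2 h; after 24 h at 37 °C, Amplite reagent was dispensed and luminescence recorded 10 min later.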
Luc counter = blocks Kinase-Glo luciferase, a counter-screen artifact | Q27757 | Kinase-Glo luciferase, ATP luminescence, 8 min | Potency, µM (highest dose often 38.3 µM), without a hit: at the top dose activity change, negative = inhibition, usual class: inhibitors | 200,000 tested, 0.28% active | AID 1379; further: on the % scale 0 is the no-effect control and ±100 the full control effect; nearly all actives have a fitted effect of over 60% in size
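Compounds were added to a substrate mix at pH 7.2 (50 mM imidazole, 10 uM ATP, within the enzyme's linear range), followed by Kinase-Glo detection reagent; luminescence was measured after 8 minutes at ambient temperature.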
FLuc counter = firefly luciferase modulation, counter-screen for miR-21 project; P08659; purified FLuc, Km substrates, luminescence inhibition; Potency, µM (top dose mostly 57.5 µM), without a hit: at the highest dose activity change, negative = inhibition, most hits filed as inhibitors; 360,000 tested, 6.9% active; AID 588342;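 further: plate controls were vehicle for no effect and reference inhibitor for full effect; nearly all actives have a fitted effect of over 55% in size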
Target sequence (P08659 whole entry, looked up): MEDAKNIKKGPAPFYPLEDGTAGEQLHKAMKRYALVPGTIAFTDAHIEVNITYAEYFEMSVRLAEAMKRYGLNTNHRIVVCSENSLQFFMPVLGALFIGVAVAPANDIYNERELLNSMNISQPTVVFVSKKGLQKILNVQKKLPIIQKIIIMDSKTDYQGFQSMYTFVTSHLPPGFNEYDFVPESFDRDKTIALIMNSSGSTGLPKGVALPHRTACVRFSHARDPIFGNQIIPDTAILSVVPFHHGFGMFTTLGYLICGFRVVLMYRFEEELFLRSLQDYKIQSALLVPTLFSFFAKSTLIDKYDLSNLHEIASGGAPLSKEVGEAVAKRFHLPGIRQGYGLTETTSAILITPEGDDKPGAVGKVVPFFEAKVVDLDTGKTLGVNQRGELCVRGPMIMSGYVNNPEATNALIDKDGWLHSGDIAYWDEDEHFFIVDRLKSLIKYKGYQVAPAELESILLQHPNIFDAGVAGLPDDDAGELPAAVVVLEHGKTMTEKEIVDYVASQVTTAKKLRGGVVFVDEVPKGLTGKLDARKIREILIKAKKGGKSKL
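Purified P. pyralis luciferase, 10 nM final, with Km-level 10 uM D-luciferin and 10 uM ATP in 50 mM Tris acetate pH 7.5, 10 mM Mg acetate, 0.01% Tween-20, 0.05% BSA; 6-point qHTS titration about 60 µM downward; luminescence read.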
Active calls of the source: *; [ ] = dose if it differs, or a comment. The call rests on the fitted dose curve; in most records, active means well fitted curve in the direction sought with a large enough effect; inconclusive means small, poorly fitted or top-dose-only effect, or another doubt; inactive means no such curve, though single readings can be large; an effect the other way counts as inactive or inconclusive. Potency means the concentration at half of the fitted maximal effect.

COC(=O)[C@]1(Cc2ccccc2)N[C@H](CN(C)S(=O)(=O)c2ccc(-c3ccccc3)cc2)[C@@H]2C(=O)N(C)C(=O)[C@@H]21 was read as ELG1 genotoxic -2%.
Screening O=C(COC(=O)c1ccccc1Br)NCC1CCCCC1 returned ELG1 genotoxic 12%.
CCCCCCCCCCCCC/C=C/[C@@H](O)[C@H](COP(=O)([O-])OCC[N+](C)(C)C)NC(=O)CCCCCCCCCCCCCCCCC was read as SMN2 splice up 7% and Luc counter 0%.
Cc1c(C(=O)NCc2ccc(F)cc2)sc2nc(-c3ccc(F)cc3)cn12 was read as FLuc counter -8%.
For CCc1ccc(-n2c(C)cc(/C=N/NC(=O)OC)c2C)cc1 the results were ELG1 genotoxic 14%, SMN2 splice up 3%[1.84 µM], Rab9 promoter act 2%, NPC1 promoter act 1%, Luc counter 0% and FLuc counter 19µM*.
Screening Cc1ccc(OCCCSc2ncccn2)cc1C returned ELG1 genotoxic inconclusive, SMN2 splice up 20µM*, Rab9 promoter act inconclusive, NPC1 promoter act inconclusive, Luc counter 0% and FLuc counter 15µM*.
For Cc1c(CC(=O)N2CCC(C(=O)O)CC2)c(=O)oc2cc3c(cc12)CCC1(CCCCC1)O3 the results were ELG1 genotoxic 8%, Rab9 promoter act 3%, NPC1 promoter act -3% and FLuc counter 12µM*.
Screening COc1cc(CC(=O)N/N=C/c2ccc([N+](=O)[O-])cc2)c([N+](=O)[O-])cc1OC returned ELG1 genotoxic 2%, SMN2 splice up -5%, Rab9 promoter act -9%, NPC1 promoter act -9%, Luc counter 1% and FLuc counter -1%.
`O=C(NCCc1cccs1)c1ccc(Cl)cc1` gave ELG1 genotoxic inconclusive, Rab9 promoter act 0.32µM*, NPC1 promoter act 0.35µM* and FLuc counter 1.2µM*.
`Nc1cc(N)nc(SCC(=O)NC(=O)NC2CCCC2)n1` gave ELG1 genotoxic 2%, Rab9 promoter act -2% and NPC1 promoter act 1%.
Screening COc1ccc(C(=O)Nc2cccc(/C=C/c3nc4ccccc4c(=O)[nH]3)c2)cc1 returned ELG1 genotoxic -4%, Rab9 promoter act 3.2µM*, NPC1 promoter act 27% and FLuc counter inconclusive.
Nc1nn(-c2ccccc2)c(N)c1N=Nc1ccc2c(c1)OCO2 was read as ELG1 genotoxic inconclusive, SMN2 splice up 6.3µM*, Rab9 promoter act 0.63µM*, NPC1 promoter act inconclusive, Luc counter -6% and FLuc counter 1.7µM*.
For COc1ccc(N=C2C(=Nc3ccc(OC)cc3)N(c3ccccc3)C(=S)N2C(=O)c2ccc(Cl)cc2)cc1 the results were ELG1 genotoxic inconclusive, SMN2 splice up 25µM*, Rab9 promoter act 17%, NPC1 promoter act 2%, Luc counter -4% and FLuc counter inconclusive.
Screening CCOC(=O)c1c(C)nc(C)c2c(=O)oc3ccccc3c12 returned ELG1 genotoxic -11%, SMN2 splice up 14%, Rab9 promoter act 23%, NPC1 promoter act -3%, Luc counter -2% and FLuc counter 17µM*.
`O=C(CCc1ccccc1)Nc1cccnc1Cl` gave ELG1 genotoxic 9%, Rab9 promoter act 25%, NPC1 promoter act 16% and FLuc counter -15%.
`CC(C)c1ccc(C2=CC(c3ccc(C(C)C)cc3)n3nnnc3N2)cc1` (stereo unspecified) gave FLuc counter 2.7µM*.
`Cn1c(=S)[nH]c2sc3c(c2c1=O)CCC(C(C)(C)C)C3` (stereo unspecified) gave ELG1 genotoxic 7%, Rab9 promoter act inconclusive, NPC1 promoter act inconclusive and FLuc counter 4.3µM*.
Screening COc1ccc2ccccc2c1-c1sc(Nc2ccccc2)n[n+]1-c1ccc(F)cc1 returned ELG1 genotoxic -8%, Rab9 promoter act -2%, NPC1 promoter act -1% and FLuc counter 3%.
Screening COc1cccc(/C=C/c2onc(C)c2S(=O)(=O)N2CCC(C(=O)N3CCCCC3)CC2)c1 returned FLuc counter -7%.
Screening CC(=O)c1cccc(OC(=O)c2ccc3c(=O)n4c(nc3c2)CCC4)c1 returned ELG1 genotoxic -2%, Rab9 promoter act 0%, NPC1 promoter act 2% and FLuc counter -18%.
`O=C1c2cccnc2C(=O)N1c1cccc(-c2nc3ccccc3o2)c1` gave ELG1 genotoxic 3%, SMN2 splice up 1%, Rab9 promoter act -7%, NPC1 promoter act 1%, Luc counter -2% and FLuc counter 3.8µM*.
Screening CCOC(=O)C1CCN(C(=O)c2ccc(NC(=O)c3nsc4ccccc34)cc2)CC1 returned FLuc counter 15µM*.
O=C(Nc1ccc(S(=O)(=O)N2CCOCC2)cc1)c1ccc(Br)o1 was read as ELG1 genotoxic -4%, SMN2 splice up -22%, Rab9 promoter act -7%[1.84 µM], NPC1 promoter act 2%, Luc counter -1% and FLuc counter 1%.
For O=C(Nc1ccc2c(c1)OCCO2)N1CCN(c2ccc(F)cc2)CC1 the results were ELG1 genotoxic 20%, SMN2 splice up -50%, Rab9 promoter act -6%, NPC1 promoter act 6%, Luc counter 2% and FLuc counter -16%.
`Cn1c2ccccc2c2c(C(=O)NCC3CCCO3)cn(C3CCCC3)c(=O)c21` (stereo unspecified) gave ELG1 genotoxic 3%, SMN2 splice up -45%, Rab9 promoter act -4%, NPC1 promoter act -4%, Luc counter -1% and FLuc counter 17µM*.
For CCCCn1c(N)c(N(CC(C)C)C(=O)c2cccc(-n3cnnn3)c2)c(=O)[nH]c1=O the results were ELG1 genotoxic 0%, Rab9 promoter act -4%, NPC1 promoter act 1% and FLuc counter 5%.
COc1cccc2c1cc1c(=O)n(CC(=O)N3CCN(c4ccc(Cl)cc4)CC3)nc(C)n12 was read as SMN2 splice up -4% and FLuc counter -1%.
O=C(COc1ccc(F)c(Cl)c1)Nc1ccc(N2CCOCC2)cc1 was read as ELG1 genotoxic -2%.
